The list is not random: actives were taken first. Their share in the collection is about 21%.
CHX counter: counter-screen for Shiga toxin inhibitors: cycloheximide protein synthesis inhibition; cell reporter, cycloheximide protein synthesis inhibition counterscreen; max response, %; 300,000 tested, 12% active; in the data active means max response mostly above about 13%, no sharp cut-off; inactive means mostly below about 14%; further: read at 38.3 µM for the half of the compounds with a filed dose; 0% is about no effect
Shiga toxin inh: Shiga toxin inhibition. Vero cells, Shiga toxin protein synthesis inhibition reporter. inhibition, % at 38.7 µM. 290,000 tested, 9.2% active; in the data active means inhibition mostly above about 28%, no sharp cut-off; inactive means mostly below about 43%; further: 0% is about no effect
Pf growth 48h: P. falciparum growth inhibition at 48 hours (one generation); P. falciparum luciferase growth in erythrocytes, 48 h; Potency, µM (titrated, usually from 28.7 µM), for the others: at the top dose activity change, negative = inhibition, usual class: inhibitors; 310,000 tested, 5.9% active; AID 504832; further: potency means the concentration at half of the fitted maximal effect; on the % scale 0 is the no-effect control and ±100 the full control effect
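Firefly luciferase activity from engineered P. falciparum reports growth; inhibitors lower the luminescent signal. Cultures contained 2% hematocrit erythrocytes at 0.1% final parasitemia.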
NS1 function inh: inhibitors of influenza NS1 protein function; 270,000 tested, 0.4% active; Potency, µM (doses to about 46.1 µM), inactives show top-dose activity, positive = more growth; calls by dose curve; further: potency means the concentration at half of the fitted maximal effect; actives are rising curves; nearly all actives have a fitted effect of over 50% in size
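Compounds were scored for reversing the slow growth caused by influenza A NS1 in S. cerevisiae, measured by optical density at 600 nm. Assay medium contained 2% galactose at pH 6.0; NS1-free yeast of the same strain were the positive control.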
Pf growth 96h: P. falciparum growth inhibition at 96 hours. P. falciparum luciferase reporter growth, 96 h. Potency, µM (titrated, usually from 28.7 µM), for inactives: top-dose activity change, negative = inhibition, usual class: inhibitors. 320,000 tested, 6.9% active. AID 504834; further: potency means the concentration at half of the fitted maximal effect; on the % scale 0 is the no-effect control and ±100 the full control effect
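Delayed-death screen, second-generation endpoint: infected erythrocytes, 2% hematocrit, 0.05% parasitemia final; 96 hours at 37 C, 5% CO2; luciferase detection reagent; luminescence decrease equals reduced growth.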
SARS PLpro yeast: SARS-CoV PLP inhibition in yeast. AID 485353. 330,000 tested, 0.19% active. S. cerevisiae expressing SARS-CoV PLpro, growth rescue. Potency, µM (doses to about 32.9 µM), inactives show top-dose activity, positive = growth rescue, actives largely listed as activators; calls by dose curve; further: potency means the concentration at half of the fitted maximal effect; 0% is about no effect; nearly all actives have a fitted effect of over 55% in size
Starred values were filed as active, the others as inactive; ? = inconclusive; . = no result given; [ ] = dose if it differs, or a comment. Unless noted, the call rests on the fitted dose curve; in most records, active means well fitted inhibition curve with a large enough effect; inconclusive means small, poorly fitted or top-dose-only effect, or another doubt; inactive means no such curve, though single readings can be large or run the other way.

SMILES	CHX counter	Shiga toxin inh	Pf growth 48h	NS1 function inh	Pf growth 96h	SARS PLpro yeast
CC(N=Cc1c(O)n(C2CC2)c(=S)[nH]c1=O)c1ccccc1 (stereo not drawn)	-2	-5	14%	6%	16%	0%
O=C(CSc1cn(Cc2ccccc2)c2ccccc12)NCc1ccc(F)cc1	-5	-13	?	17%	9.3µM*	-2%
O=C(NCCc1nnc2ccc(SCC(=O)N3CCCC3)nn12)c1ccc(F)cc1	-2	17	-11%	-5%	?	4%
O=C(Cc1cccs1)Nc1nc2c(s1)CCCC2	54*	132*	43%	-32%	6%	-21%
O=C(O)c1c(NC(=O)c2cccc3ccccc23)sc2c1CCC2	-2	16	.	-79%	-8%	-25%
CCOC(=O)N1CCN(C(=O)c2oc3ccc(S(=O)(=O)N(CC)CC)cc3c2C)CC1	6	-4	5.2µM*	-6%	-10%	1%
Cc1c(Br)c([N+](=O)[O-])nn1CC(=O)NCc1cccnc1	-2	-11	.	-1%	32%	-1%
COc1ccccc1CNc1ncc(-c2ccccc2)n1C	21*	40*	-13%	-4%	-9%	5%
Cc1ccc(C(C)C)c(OCCN2C(=O)NC(C)(C)C2=O)c1	7	-16	?	2%	.	2%
CCn1c(O)c(C=NCc2ccccc2)sc1=S	15	33	0%	-2%	0%	-1%
COc1ccc(CN(C)C(=O)Cn2cnc3c(NCc4ccccc4)ncnc32)cc1OC	.	.	.	.	.	27%
COc1cccc(NC(=O)NCCC2=CCCCC2)c1	19*	74*	34%	.	?	0%
O=C(CCc1ccccc1)OCCN1CCOCC1	5	26	67%	6%	10µM*	7%
c1ccc(Cn2ncc3ccccc32)cc1	8	18	4%	10%	-1%	4%
CC(C(=O)OCC(=O)c1ccc([N+](=O)[O-])cc1)N1C(=O)C2C3CCC(C3)C2C1=O (stereo not drawn)	4	-18	53%	.	10µM*	0%
CCCCS(=O)CC(CS(=O)CCCC)OC(=O)c1ccc(C)cc1 (stereo not drawn)	-3	-4	4%	3%	15%	0%
CC(=O)Oc1ccc(OC(C)=O)c2c1CC(C)=C(C)C2	0	41	9.3µM*	-40%	13µM*	-3%
CC(=O)NC(Cc1ccccc1C)C(=O)NC1CCN(c2ncccc2[N+](=O)[O-])CC1 (stereo not drawn)	-1	-16	-18%	-1%	?	-12%
COc1ccc(/C=C(\NC(=O)c2ccccc2)C(=O)OCC2CCCN3CCCCC23)cc1OC (stereo not drawn)	-2	-3	0%	.	-11%	2%
COc1cccc(NC(=O)C(=O)N/N=C(\C)CC(=O)Nc2ccc(NC(C)=O)cc2)c1	32*	84*	128%	-4%	114%	-6%
CCCCc1nc(S(=O)(=O)c2ccc(Cl)cc2)c(N2CCOCC2)o1	27*	34*	51%	24%	-26%	13%
CC1(C)CC(=O)c2sc(NS(=O)(=O)c3ccc(Cl)cc3)nc2C1	-9	0	-9%	13%	-11%	0%
O=C(Cn1cc([N+](=O)[O-])ccc1=O)NCc1ccc(Cl)cc1Cl	33*	24*	80%	-2%	54%	-4%
CN1CCN(/N=C/c2nc(-c3ccccc3)n3ccccc23)CC1	3	41*	136%	12%	171%	6%
Nc1c(C(=O)N2CCOCC2)oc2ccccc12	18*	15	12%	-3%	?	-1%
SMILES	CHX counter	Shiga toxin inh	Pf growth 48h	NS1 function inh	Pf growth 96h	SARS PLpro yeast
COc1cccc(N2CCN(C(=O)CCNS(=O)(=O)c3ccc4c(c3)c(=O)n(C)c(=O)n4C)CC2)c1	6	-14	?	.	38%	-2%
Cc1cccc(N2CCN(C(=O)c3ccc(Cl)c(NC4=NC5CS(=O)(=O)CC5S4)c3)CC2C)c1 (stereo not drawn)	-3	-8	-24%	-28%	-2%	-1%
O=C1COc2ccc(C(=O)c3ccccc3C(=O)NCc3ccccc3)cc2N1	-4	-12	?	1%	.	2%
CCN(C(=O)c1cc2c(s1)-c1ccccc1S(=O)(=O)C2)c1cc(OC)ccc1OC	-1	3	9.3µM*	13%	?	4%
CCOC(=O)C1CCCN(C(=O)c2cccc(S(=O)(=O)N(Cc3ccccc3)c3ccccc3OC)c2)C1 (stereo not drawn)	.	.	10µM*	.	?	-1%
CC(C)OC(=O)CSc1nnc(SCc2cccc3ccccc23)s1	2	-16	.	-51%	25%	3%
O=C(Cc1ccccc1F)Nc1nc2ccccc2[nH]1	24*	41	5%	1%	-5%	-1%
O=C(Nc1nccs1)c1cnccn1	2	24	22%	6%	51%	-2%
Cc1cccc(NC(=O)CCc2ccccc2)c1C	-1	35	29%	4%	?	-3%
O=C(CNCC1(N2CCOCC2)CCCCC1)Nc1ccc(Cl)cc1	-2	-13	0%	2%	-27%	-2%
CCOc1cc(Br)c(COc2ccc(C)nc2[N+](=O)[O-])cc1OCC	-3	-1	?	-10%	?	-4%
Cc1cc(C(=O)Nc2cccnc2)no1	0	11	-3%	9%	2%	5%
Nc1nonc1-c1noc(N2CCCCC2)n1	30*	80*	96%	-6%	32%	0%
CN(CCOc1ccc(C=C2C(=O)NC(=O)NC2=O)cc1)c1ccccn1	27*	32	-18%	.	66%	-1%
CC(=O)c1ccc(Nc2nc(N3CCOCC3)nc(N3CCOCC3)n2)cc1	17*	31	-4%	0%	-23%	1%
CCOC(=O)N1CCc2c(sc(NC(=O)c3ccc(S(=O)(=O)N4CCCC4)cc3)c2C#N)C1	0	2	12µM*	-21%	?	25%
COc1cc(NC(=O)COc2cccc(OC)c2)cc(OC)c1	9	-1	9%	-12%	5.2µM*	2%
O=C(Nc1ccc2nc3ccccc3nc2c1)c1ccccc1	40*	25*	107%	-9%	-2%	-56%
CSCCC(=O)N1CCC(CCC(=O)NC2CC2)CC1	4	-11	-3%	5%	37%	2%
c1cnc2c(SCc3ccc(-c4nnco4)cc3)cccc2c1	39*	68*	68%	-80%	32%	4%
COc1ccc(Cc2ccc3[nH]c(=O)cc(C)c3c2)cc1S(=O)(=O)O	.	.	.	-8%	.	.
COc1cc(CC(=O)Nc2cccc(SC)c2)cc(OC)c1OC	1	23	-24%	.	?	-1%
Cc1nc(/C=C\C(=O)O)c2cc(C)oc2n1	0	-14	2%	.	27%	-1%

Screening data deposited in PubChem by National Center for Advancing Translational Sciences (NCATS).
